According to PubChem BioAssay (EPA / NIEHS):
Values joined by “and” are separate entries in the source; they are usually repeats but may differ in a detail not shown here. Equal entries are not always repeated. Active and inactive are the calls of the source. Rule for the calls: active = hit-call score of the fitted dose curve at least 0.9, where 1 is the maximum; inactive = score below 0.9.

Read-out: Vascular cell adhesion molecule 1 (VCAM1), VCAM1 (gene 7412)
Test: BSK_hDFCGF_VCAM1: BioMAP Diversity Plus: hDFCGF Assay for Vascular cell adhesion molecule 1 (VCAM1) Biomarker Activity (AID 2283065)
Settings: primary human foreskin fibroblasts; actives raise or lower the signal
Description: BSK_hDFCGF is a cell-based, multiplexed-readout assay that uses foreskin fibroblast, a human skin primary cell, with measurements taken at 24 hours after chemical dosing in a 96-well plate.BSK_hDFCGF_VCAM1 is an assay component measured in the BSK_hDFCGF assay. It measures VCAM-1 antibody related to regulation of gene expression using ELISA technology.Data from the assay component BSK_hDFCGF_VCAM1 was analyzed into 1 assay endpoint. This assay endpoint, BSK_hDFCGF_VCAM1, was analyzed with bidirectional fitting relative to DMSO as the negative control and baseline of activity. Using a type of binding reporter, gain or loss-of-signal activity can be used to understand changes in the signaling as they relate to the gene VCAM1. Furthermore, this assay endpoint can be referred to as a primary readout, because this assay has produced multiple assay endpoints where this one serves a signaling function. To generalize the intended target to other relatable targets, this assay endpoint is annotated to the cell adhesion molecules intended target family, where the subfamily is Immunoglobulin CAM.
The levels of cell surface (or secreted, indicated by the prefix "s") biomarker endpoints were measured by ELISA. Overt cytotoxicity to cells in confluent adherent cultures (all systems other than the BT system) was assessed by measuring total protein levels using sulforhodamine B (SRB) staining in parallel cultures at the time of biomarker measurements, indicated as SRB endpoints. For proliferation assays for adherent cell types, individual cell types are cultured at sub-confluence and relative cell numbers quantified by SRB staining at time points optimized for each system (48 h: 3C and CASM3C systems; 72 h: BT and HDF3CGF systems; 96 h: SAg system). SRB was performed by staining cells with 0.1% SRB after fixation with 10% TCA and reading wells at 560 nm.Viability and proliferation of PBMC (T cells) was quantified by Alamar Blue reduction for the SAg and BT systems. For PBMC viability (referred to as PBMC Cytotoxicity within the assay endpoint names), cells were plated (75,000/well in a 96-well plate) and then chemical samples added for 1 h before addition of activators, SEB and TSST-1 (20 ng/mL final concentration each). Cells were incubated for 90 h. Then, Alamar Blue (20 uL/well) (Invitrogen, Cat DAL1100) was added for 6 h, and the plates were read with a fluorescence microplate reader at 546/580 nm (excitation/emission). For PBMC proliferation, cells were plated and activated as above but incubated for only 16 h prior to addition of Alamar Blue. Plates were read after 6 h.

Row | Structure (SMILES) | outcome | AC50
1 | C=CC(=O)NC(C)(C)C | inactive | –
2 | CCCCCCCCCCCC(=O)N(C)CC(=O)O | inactive | –
3 | O=C(Oc1ccccc1)c1ccccc1C(=O)Oc1ccccc1 | inactive | –
4 | c1ccc(Nc2cccc3ccccc23)cc1 | – | 21.2 µM (active) and 20 µM (active)
5 | CC(Cl)COP(=O)(OCC(C)Cl)OCC(C)Cl (stereo not given) | inactive | –
6 | C1CNCCN1 | inactive | –
7 | CCCCCCC=O | inactive | –
8 | CCCCC1C(=O)N(c2ccccc2)N(c2ccccc2)C1=O | inactive | –
9 | Nc1nc(N)nc(-c2ccccc2)n1 | inactive | –
10 | CCOC(=O)C1=NOC(c2ccccc2)(c2ccccc2)C1 | inactive | –
11 | C=CCCCCCCCCC=O | inactive | –
12 | C=CC(=O)NCOCCCC | inactive | –
13 | Nc1ccc(C(=O)O)cc1 | inactive | –
14 | Oc1ccccc1Cc1ccccc1O | inactive | –
15 | CCCCCCCO | inactive | –
16 | Cc1c(O)cccc1O | inactive | –
17 | CC(c1cc(C(C)(C)C)cc(C(C)(C)C)c1O)c1cc(C(C)(C)C)cc(C(C)(C)C)c1O | inactive | –
18 | Fc1ccc(Br)cc1 | inactive | –
19 | COc1ccc(C(=O)c2ccccc2)c(O)c1 | inactive | –
20 | Nc1cccc(N)n1 | inactive | –

Row | Structure (SMILES) | outcome | AC50
21 | CC(C)[N+](C)(CCOC(=O)C1c2ccccc2Oc2ccccc21)C(C)C | inactive | –
22 | COC(OC)(C(=O)c1ccccc1)c1ccccc1 | inactive | –
23 | C=C(C)C(=O)OCCCCCCCCCCCC | inactive | –
24 | CCC1(C)C(=O)N(Cl)C(=O)N1Cl (stereo not given) | inactive | –
25 | CCCCCCCCCCCC(C)=O | inactive | –
26 | O=C(O)C(F)(F)C(F)(F)C(F)(F)C(F)(F)C(=O)O | inactive | –
27 | c1ccc2sc(SSN3CCOCC3)nc2c1 | inactive | –
28 | CC=C(C)C=CC=C(C)C | – | 6.06 µM (active)
29 | CCCCCC1=CCCC1=O | inactive | –
30 | C[N+](C)(C)CCCNS(=O)(=O)C(F)(F)C(F)(F)C(F)(F)C(F)(F)C(F)(F)C(F)(F)C(F)(F)C(F)(F)F | – | 38.9 µM (active) and 50.2 µM (active)
31 | C=CC(=O)OCCCCCCCC(C)C | – | 12.3 µM (active)
32 | CC(C)CCCCCOC(=O)CS | inactive | –
33 | c1ccc2c(c1)[nH]c1ccccc12 | inactive | –
34 | CCCCCCOC(=O)CCCCC(=O)OCCCCCC | inactive | –
35 | C=CC(=O)OCCCCCCOC(=O)C=C | – | 0.881 µM (active)
36 | Cc1ccc([N+](=O)[O-])cc1N | inactive | –
37 | CC=C(C)C(C)=O | – | 6.7 µM (active)
38 | CCNc1nc(NC(C)(C)C)nc(OC)n1 | inactive | –
39 | CC/C=C\CCOC(=O)c1ccccc1O | – | 14.9 µM (active)
40 | Oc1c(Cl)cc(Cl)c(Cl)c1Cl | – | 23.3 µM (active)
